Assay [1] in a line: NCI Yeast Anticancer Drug Screen. Data for the rad50 strain (AID 155).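 Also: 0% = growth of vehicle-only cultures of the same strain.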 Particulars: S. cerevisiae rad50 strain growth inhibition, active compounds read high. Summed up: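 Relative growth inhibition (compound vs vehicle) was measured in yeast with a defined repair-gene alteration.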
A short description of assay [2]: NCI Yeast Anticancer Drug Screen. Data for the mec2-1 strain (AID 157). As to conditions: S. cerevisiae mec2-1 strain, active compounds read high. The method, boiled down:
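Yeast mec2-1 mutant treated with compound. Readout: growth inhibition vs vehicle controls.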

Assay [3] can be described thus: NCI Yeast Anticancer Drug Screen. Data for the sgs1 mgt1 strain (AID 161).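 Also: 0% = growth of cultures given vehicle only.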 As to conditions: S. cerevisiae sgs1 mgt1 strain, active compounds read high. The method, boiled down:
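Read-out: growth inhibition vs vehicle controls. Cells: mutant yeast strain deficient in DNA damage repair.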

The nature of assay [4]: NCI Yeast Anticancer Drug Screen. Data for the cln2 rad14 strain (AID 165).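 Also: 0% = growth equal to vehicle treated cultures.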 Particulars: S. cerevisiae cln2 rad14 strain, active compounds read high. Summed up:
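cln2 rad14 yeast strain; compound exposure; growth inhibition read vs vehicle controls.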

A short description of assay [5]: NCI Yeast Anticancer Drug Screen. Data for the bub3 strain (AID 167). Particulars: S. cerevisiae bub3 mutant strain, active compounds read high. The method, boiled down:
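Screening used yeast with an engineered genetic alteration affecting cell cycle control. Compound-exposed cultures were compared with vehicle cultures, and reduced growth was taken as inhibition.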

Assay [6] is described as follows: NCI Yeast Anticancer Drug Screen. Data for the mlh1 rad18 strain (AID 175). Particulars: S. cerevisiae mlh1 rad18 strain growth inhibition, active compounds read high. The method, boiled down: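 Yeast w/ defined DNA-repair lesions; compound exposure; growth vs vehicle controls → % inhibition.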
The mark [7] stands for this setting: at 5.0 µM (retest, dose inferred, filed as 0.5).
Where [8] appears, read: at 50.0 µM (retest, dose inferred, filed as 5.0).

This is part of a sample that, as a whole, favours compounds with a hit. Of some 79,000 tested, about 15% had one in any assay. Unmarked numbers belong to inactive results. Calls of active or inactive are those of the source. Rule as the data show it: active = growth inhibition above about 70%; inactive = the rest.

Regarding `CCCn1cc2c(SC)nc(SC)nc2n1`, the growth inhibition is -1% in assay [1] (setting [7]); 5% in assay [1] (setting [8]); 98.1% (active) in assay [1] (at 50.0 µM); 0% in assay [2] (setting [7]); 46% in assay [2] (setting [8]); 98.3% (active) in assay [2] (at 50.0 µM). The growth inhibition was -2% in assay [3] (setting [7]); 10% in assay [3] (setting [8]); 97% (active) in assay [3] (at 50.0 µM); 2% in assay [4] (setting [7]); 38% in assay [4] (setting [8]); 87.3% (active) in assay [4] (at 50.0 µM). Besides, the growth inhibition in assay [5] (setting [7]) is 4%; in assay [5] (setting [8]), 99% (active); in assay [5] (at 50.0 µM), 99.5% (active); in assay [6] (setting [7]) it was -3%; in assay [6] (setting [8]) it was 14%; in assay [6] (at 50.0 µM) it was 98.1% (active).

Turning to `CC(=O)O/N=C1/CCC2C3CC=C4CC(OC(C)=O)CCC4(C)C3CCC12C` (stereo not drawn), the growth inhibition is 0% in assay [1] (setting [7]); 69% in assay [1] (setting [8]); 68.8% in assay [1] (at 50.0 µM); 16% in assay [2] (setting [7]); 93% (active) in assay [2] (setting [8]); 71.5% (active) in assay [2] (at 50.0 µM). In addition, the growth inhibition in assay [3] (setting [7]) is 8%; in assay [3] (setting [8]), 89% (active); in assay [3] (at 50.0 µM), 89.9% (active); in assay [4] (setting [7]) it was -1%; in assay [4] (setting [8]), 87% (active); in assay [4] (at 50.0 µM), 85% (active). For the same compound, the growth inhibition in assay [5] (setting [7]) was -7%; in assay [5] (setting [8]), 74% (active); in assay [5] (at 50.0 µM), 41.5%; in assay [6] (setting [7]), 34%; in assay [6] (setting [8]) it was 93% (active); in assay [6] (at 50.0 µM), 77.1% (active).

On to `CCOC(=O)C1SC(=Nc2cccc(Cl)c2C)N=C1C` (stereo not drawn), for which the growth inhibition in assay [1] (setting [7]) was 22%; in assay [1] (setting [8]), 83% (active); in assay [1] (at 50.0 µM), 85.3% (active); in assay [2] (setting [7]) it was 24%; in assay [2] (setting [8]), 72% (active); in assay [2] (at 50.0 µM) it was 88.1% (active). In addition, the growth inhibition is 23% in assay [3] (setting [7]); 91% (active) in assay [3] (setting [8]); 82% (active) in assay [3] (at 50.0 µM); 27% in assay [4] (setting [7]); 73% (active) in assay [4] (setting [8]); 86% (active) in assay [4] (at 50.0 µM). Also, the growth inhibition in assay [5] (setting [7]) is 34%; in assay [5] (setting [8]) it was 88% (active); in assay [5] (at 50.0 µM), 89.4% (active); in assay [6] (setting [7]), 38%; in assay [6] (setting [8]) it was 91% (active); in assay [6] (at 50.0 µM), 86.2% (active).

As for `CCOC(=O)c1cc(Cl)nc2ccc(OC)cc12`, the growth inhibition in assay [1] (setting [7]) is -3%; in assay [1] (setting [8]), -30%; in assay [1] (at 50.0 µM), 0.05%; in assay [2] (setting [7]), -3%; in assay [2] (setting [8]), -30%; in assay [2] (at 50.0 µM) it was 9.35%. The growth inhibition is -4% in assay [3] (setting [7]); -31% in assay [3] (setting [8]); 20.3% in assay [3] (at 50.0 µM); 0% in assay [4] (setting [7]); -41% in assay [4] (setting [8]); 40.9% in assay [4] (at 50.0 µM). In addition, the growth inhibition in assay [5] (setting [7]) is 6%; in assay [5] (setting [8]), -12%; in assay [5] (at 50.0 µM), 49.4%; in assay [6] (setting [7]), -2%; in assay [6] (setting [8]) it was -25%; in assay [6] (at 50.0 µM) it was 15.4%.

`O=C(O)C1CCC(CC2CC3CCC2C3)CC1` (stereo not drawn): the growth inhibition in assay [1] (setting [7]) is -146%; in assay [1] (setting [8]), 79% (active); in assay [1] (at 50.0 µM), 74.7% (active); in assay [2] (setting [7]), -54%; in assay [2] (setting [8]), 54%; in assay [2] (at 50.0 µM), 88.5% (active). Further, the growth inhibition was -58% in assay [3] (setting [7]); 85% (active) in assay [3] (setting [8]); 41.8% in assay [3] (at 50.0 µM); -79% in assay [4] (setting [7]); 65% in assay [4] (setting [8]); 44.2% in assay [4] (at 50.0 µM). For the same compound, the growth inhibition was -73% in assay [5] (setting [7]); 69% in assay [5] (setting [8]); 73.3% (active) in assay [5] (at 50.0 µM); -125% in assay [6] (setting [7]); 86% (active) in assay [6] (setting [8]); 53.8% in assay [6] (at 50.0 µM).

Regarding `CC(C)NC(=O)OCCS(=O)c1c(Cl)c(Cl)nn1C` (stereo not drawn), the growth inhibition is -15% in assay [1] (setting [7]); 62% in assay [1] (setting [8]); 98.8% (active) in assay [1] (at 50.0 µM); 11% in assay [2] (setting [7]); 37% in assay [2] (setting [8]); 99.2% (active) in assay [2] (at 50.0 µM). Moreover, the growth inhibition is -5% in assay [3] (setting [7]); 53% in assay [3] (setting [8]); 42.4% in assay [3] (at 50.0 µM); 1% in assay [4] (setting [7]); 20% in assay [4] (setting [8]); 97.7% (active) in assay [4] (at 50.0 µM). The growth inhibition was -4% in assay [5] (setting [7]); 75% (active) in assay [5] (setting [8]); 97% (active) in assay [5] (at 50.0 µM); -7% in assay [6] (setting [7]); 56% in assay [6] (setting [8]); 99% (active) in assay [6] (at 50.0 µM).

Source of the values: PubChem BioAssay (NCI).
